Consider 13 molecules from PubChem BioAssay.

SMILES strings stand for the structures. Active and inactive are the calls of the source.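 How the source made its calls, unless noted: active means inhibition at or above 50% at 10 µM; inactive means inhibition below 50%.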

Experiment [1] is described as follows: inhibitors of TNFa-induced NFkB p65 translocation, primary screen, imaging, HUVEC, MLSMR starter and 10KST1 sets (AID 438;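 active means inhibition above 20% together with a positive visual image hit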;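 further: compound added about 3h40 before a 20 min TNFalpha stimulation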;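 on inhibition: signal is the nuclear over cytoplasmic p65 intensity ratio per well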). Conditions: HUVEC TNFa-induced p65 nuclear translocation; cell count: measured here: nuclei count (cytotoxicity indicator), at 2.08 µM; inhibition: at 2 µM, stronger effect = higher value, 0% TNFa-plus-vehicle, 100% no-TNFa wells.
Experiment [2] in a line: inhibitors of mutant huntingtin aggregation, primary screen, imaging, exon1htt(103Q)mCFP cells, high-content imaging (AID 483;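 active means visual image review flags a hit and inhibition of aggregation exceeds 20%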;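 further: compound exposure lasted 3 days before fixation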;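 on nuclei count: percent of the per-plate median nuclei count of sample wells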). Conditions: exon1htt(103Q)mCFP cell line, aggregate imaging, at 2 µM; inhibition of aggregation: stronger effect = higher value; nuclei count: measured here: cell count, toxicity.
The nature of experiment [3]: inhibitors of E-selectin induction by TNFa, primary screen, imaging, HUVEC, immunofluorescence, MLSMR starter and 10KST1 sets (AID 487;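 active means visually confirmed hit in the image check and inhibition above 20%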;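 on inhibition: signal is fraction of cell area covered by stained E-selectin grains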;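 on nuclei count: 100% = median nuclei count of all wells on the same plate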). Particulars: HUVEC TNFalpha-induced E-selectin immunofluorescence imaging, at 2 µM; inhibition: stronger effect = higher value; nuclei count: measured here: cell number, toxicity.
Experiment [4] concerns the target Voltage-gated potassium channel subunit beta-2 (Rattus norvegicus) (UniProt P62483). Kind of experiment: KvBeta enzyme negative modulators, primary screen, biochemical, NADPH fluorescence (AID 622;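 active means fluorescence slope higher than the sample average by over 3 SD, cut at about -0.22 in these data, passing the limit was not always enough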;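 further: slope of raw intensity against log time taken from 70 to 1610 s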). Particulars: recombinant KvBeta, 4-cyanobenzaldehyde reduction, at 10 µM, stronger effect = higher value.
Experiment [5] has the same target. Description: KvBeta positive modulators, primary screen, biochemical, NADPH fluorescence (AID 623;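 active means NADPH fluorescence slope more negative than the mean of all samples by about 3 SD, 99.7% confidence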;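 further: fluorescence intensity change per second fitted from 20 to 320 s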). Particulars: Recombinant KvBeta, NADPH fluorescence decrease slope, 10 min; at 10 µM; stronger effect = lower value.
The target of experiment [6] is Alpha-2C adrenergic receptor (Homo sapiens) (UniProt P18825). Kind of experiment: modulators of alpha2C/GIRK thallium flux, primary screen, cell-based, HEK293 alpha2C/GIRK1/2 (AID 624;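 active means fluorescence slope after compound addition differing from the mean of all screened samples at 99.7% confidence, in either direction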;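 further: slope of fluorescence ratio to pre-addition baseline per second over 15 to 24 s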). Particulars: thallium flux BTC fluorescence, at 10 µM, actives lie on both sides.
Chain of Alpha-2C adrenergic receptor (Homo sapiens) (P18825 whole entry, looked up): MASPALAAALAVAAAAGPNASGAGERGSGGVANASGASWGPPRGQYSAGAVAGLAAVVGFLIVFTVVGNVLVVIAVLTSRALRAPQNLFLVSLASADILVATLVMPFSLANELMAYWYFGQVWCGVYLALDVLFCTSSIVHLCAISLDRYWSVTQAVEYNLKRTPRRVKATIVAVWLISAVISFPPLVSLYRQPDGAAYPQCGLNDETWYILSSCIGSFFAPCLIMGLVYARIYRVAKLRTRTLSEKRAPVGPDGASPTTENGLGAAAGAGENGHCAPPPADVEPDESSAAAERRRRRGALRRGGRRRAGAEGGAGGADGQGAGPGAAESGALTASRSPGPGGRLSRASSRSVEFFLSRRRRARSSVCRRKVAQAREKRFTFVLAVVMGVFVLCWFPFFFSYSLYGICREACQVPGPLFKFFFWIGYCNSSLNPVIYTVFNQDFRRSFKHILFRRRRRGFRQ
The nature of experiment [7]: inhibitors of Sendai virus-induced IRF3 signaling, primary screen, TLR/RLR signaling modifier project, cell-based, Sendai virus stimulus, luciferase, 10K MLSCN set (AID 602276).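 Further: firefly luciferase from ISG56 promoter only with Renilla not read in this screen; 0% = Sendai virus plus DMSO and 100% = medium plus DMSO without virus.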 Particulars: HEK293 RL24 IRF3 luciferase reporter, at 10 µM, stronger effect = higher value. A general note: A reporter such as luciferase makes a cellular process visible.
Experiment [8] in a line: inhibitors of poly I:C-induced TLR3 signaling, primary screen, cell-based, poly I:C stimulus, luciferase, 10K MLSCN set (AID 602277;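 active means inhibition of the reporter signal at or above 50%; inactive means inhibition below 50%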). Particulars: HEK293-TLR3 RL24 IRF3 luciferase reporter, at 10 µM, stronger effect = higher value.

Chain of Voltage-gated potassium channel subunit beta-2 (Rattus norvegicus) (P62483 whole entry, looked up): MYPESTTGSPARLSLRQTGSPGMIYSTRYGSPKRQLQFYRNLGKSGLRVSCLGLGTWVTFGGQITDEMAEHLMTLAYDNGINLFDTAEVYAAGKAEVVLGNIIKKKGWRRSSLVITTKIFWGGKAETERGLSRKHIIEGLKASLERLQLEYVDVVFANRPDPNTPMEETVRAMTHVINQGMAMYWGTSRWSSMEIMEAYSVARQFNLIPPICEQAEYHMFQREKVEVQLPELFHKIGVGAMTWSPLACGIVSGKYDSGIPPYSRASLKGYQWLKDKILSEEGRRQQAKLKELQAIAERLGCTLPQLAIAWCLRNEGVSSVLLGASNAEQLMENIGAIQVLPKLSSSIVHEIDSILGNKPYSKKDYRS

In general, inhibition refers to the relative decrease from the control value, in per cent. With `COc1ccc(-c2nc(SC)n(S(=O)(=O)c3ccccc3)n2)cc1`, the cell count in experiment [1] came out at 683. In addition, the inhibition was -1.9% (inactive) in experiment [1], -122% (inactive) in experiment [3], -26% (inactive) in experiment [7] and -119% (inactive) in experiment [8]. Moreover, the inhibition of aggregation in experiment [2] is 7.6% (inactive). Also, the nuclei count was 99.4% in experiment [2] and 109% in experiment [3]. In experiment [4], the fluorescence slope was -0.476 (inactive). In experiment [5], the NADPH fluorescence slope is 9.5e-05 (inactive). In experiment [6], the slope is 0.00851 (inactive).
Take `COc1ccccc1NC(=O)CSc1nnc(-c2ccncc2)o1`: the cell count in experiment [1] stood at 469. Moreover, the inhibition in experiment [1] was 5.3% (inactive); in experiment [3], -23.6% (inactive); in experiment [7], -2.18% (inactive); in experiment [8], -9.84% (inactive). In experiment [2], the inhibition of aggregation is -7.5% (inactive). The nuclei count amounted to 110% in experiment [2] and 117% in experiment [3]. Further, in experiment [4], the fluorescence slope was -0.506 (inactive). In experiment [5], the NADPH fluorescence slope is 1.9e-05 (inactive). In addition, the slope in experiment [6] was 0.00395 (inactive).
In the case of `CCOC(=O)c1sc(NC(=O)CSc2nnnn2-c2ccccc2)c(C(=O)OCC)c1C`, the cell count in experiment [1] was found to be 425. Moreover, the inhibition is -1.3% (inactive) in experiment [1], -467% (inactive) in experiment [3], -15.7% (inactive) in experiment [7] and -15.7% (inactive) in experiment [8]. Further, the inhibition of aggregation in experiment [2] is 12.5% (inactive). The results for the nuclei count in experiment [2] and in experiment [3] were 96.5% and 156%, respectively. The fluorescence slope in experiment [4] is -0.567 (inactive). In experiment [5], the NADPH fluorescence slope was 1.2e-05 (inactive). In experiment [6], the slope was 0.00928 (inactive).
As for `CC1Cc2ccccc2N1C(=O)c1cccnc1` (stereo not drawn), the cell count in experiment [1] came to 254. The inhibition in experiment [1] is -1% (inactive); in experiment [3], -64.3% (inactive); in experiment [7] it was 14.1% (inactive); in experiment [8], 25.5% (inactive). Also, the inhibition of aggregation in experiment [2] was -30.3% (inactive). Moreover, the nuclei count in experiment [2] came to 106%; in experiment [3] it was 103%. In addition, the fluorescence slope in experiment [4] was -0.422 (inactive). For the same molecule, the NADPH fluorescence slope in experiment [5] was -8.5e-05 (inactive). In addition, in experiment [6], the slope was 0.00616 (inactive).
Turning to `Cn1c(=O)c2c(nc(NCc3ccco3)n2C/C=C/c2ccccc2)n(C)c1=O`, the cell count in experiment [1] is 256. For the same molecule, the inhibition in experiment [1] is 8.8% (inactive); in experiment [3] it was -65.5% (inactive); in experiment [7], 14.8% (inactive); in experiment [8], 18.9% (inactive). The inhibition of aggregation in experiment [2] is 6.1% (inactive). Also, the nuclei count is 99.5% in experiment [2] and 118% in experiment [3]. Moreover, in experiment [4], the fluorescence slope is -0.637 (inactive). In addition, the NADPH fluorescence slope in experiment [5] is 3.3e-05 (inactive). In addition, the slope in experiment [6] was 0.00629 (inactive).
For the molecule `Cc1ccc(S(=O)(=O)CC(=O)N2CCCCCC2)cc1`, the cell count in experiment [1] came to 615. In addition, the inhibition in experiment [1] was 9.2% (inactive); in experiment [3], -33% (inactive); in experiment [7] it was -16.3% (inactive); in experiment [8], -15.4% (inactive). Besides, in experiment [2], the inhibition of aggregation was 17% (inactive). In addition, the nuclei count was determined as 103% in experiment [2] and 112% in experiment [3]. In addition, the fluorescence slope in experiment [4] was -0.504 (inactive). Also, the NADPH fluorescence slope in experiment [5] is -5.2e-05 (inactive). The slope in experiment [6] was 0.0061 (inactive).
As to `O=C(COC(=O)CCc1c[nH]c2ccccc12)NC1CCS(=O)(=O)C1` (stereo not drawn), in experiment [1], the cell count turned out to be 473. The inhibition in experiment [1] is 4.7% (inactive); in experiment [3], -70.8% (inactive); in experiment [7], 4.42% (inactive); in experiment [8] it was -2.03% (inactive). Also, the inhibition of aggregation in experiment [2] is -7.7% (inactive). The nuclei count in experiment [2] amounted to 101%; in experiment [3], 113%. Also, in experiment [4], the fluorescence slope was -0.57 (inactive). The NADPH fluorescence slope in experiment [5] is -1.6e-05 (inactive). The slope in experiment [6] is 0.00772 (inactive).
Regarding `Cc1c(C)c2ccc(OC3CCCCC3=O)cc2oc1=O` (stereo not drawn), the cell count in experiment [1] was found to be 573. Besides, the inhibition in experiment [1] is -9.2% (inactive); in experiment [3] it was 38.5% (inactive); in experiment [7], -2.48% (inactive); in experiment [8], -14.3% (inactive). Besides, the inhibition of aggregation in experiment [2] is -0.8% (inactive). The nuclei count in experiment [2] was 120%; in experiment [3] it was 134%. In addition, the fluorescence slope in experiment [4] was -0.175 (inactive). Moreover, the NADPH fluorescence slope in experiment [5] was -2e-05 (inactive). The slope in experiment [6] is 0.0054 (inactive).
Regarding `C=C(C)COc1ccc(-c2nc(N)ncc2-c2ccc(OC)cc2)c(O)c1`, the cell count in experiment [1] is 278. In addition, the inhibition in experiment [1] was -9.5% (inactive); in experiment [3], -120% (inactive); in experiment [7] it was 5.72% (inactive); in experiment [8], 27.1% (inactive). Besides, in experiment [2], the inhibition of aggregation is 24.6% (inactive). Moreover, the nuclei count is 69.5% in experiment [2] and 111% in experiment [3]. Moreover, the fluorescence slope in experiment [4] was -0.433 (inactive). In addition, the NADPH fluorescence slope in experiment [5] was -2.4e-05 (inactive). Further, the slope in experiment [6] was 0.00614 (inactive).
`OC1(c2cccc(C(F)(F)F)c2)CCNCC1`: the cell count in experiment [1] was 370. In addition, the inhibition is 1.4% (inactive) in experiment [1], -19% (inactive) in experiment [3], 18.9% (inactive) in experiment [7] and 22.1% (inactive) in experiment [8]. The inhibition of aggregation in experiment [2] was -1.7% (inactive). The nuclei count was 106% in experiment [2] and 118% in experiment [3]. In addition, the fluorescence slope in experiment [4] was -0.281 (inactive). Further, in experiment [5], the NADPH fluorescence slope is 2.4e-05 (inactive). Besides, the slope in experiment [6] was 0.007 (inactive).
On to `CC(=O)c1c(OC(=O)c2ccco2)c2ccccc2n1C`, for which, in experiment [1], the cell count was 386. The inhibition in experiment [1] was 1% (inactive); in experiment [3], -81.6% (inactive); in experiment [7], 12% (inactive); in experiment [8], 1.24% (inactive). In addition, the inhibition of aggregation in experiment [2] was 15.7% (inactive). The results for the nuclei count in experiment [2] and in experiment [3] were 72.8% and 101%, respectively. In experiment [4], the fluorescence slope was -0.367 (inactive). For the same molecule, in experiment [5], the NADPH fluorescence slope is -1.2e-05 (inactive). Further, the slope in experiment [6] was 0.00641 (inactive).
Regarding `Cc1noc(/C=C/N(C)C)c1S(=O)(=O)N1CCCC(C(=O)N2CCCCC2)C1` (stereo not drawn), in experiment [1], the cell count was 709. For the same molecule, the inhibition in experiment [1] was 9.1% (inactive); in experiment [3], -79.5% (inactive); in experiment [7], 7.18% (inactive); in experiment [8], 28.7% (inactive). Besides, the inhibition of aggregation in experiment [2] was -0.1% (inactive). Moreover, the nuclei count is 80.5% in experiment [2] and 117% in experiment [3]. Besides, the fluorescence slope in experiment [4] was -0.516 (inactive). Besides, the NADPH fluorescence slope in experiment [5] is -3.8e-05 (inactive). Besides, the slope in experiment [6] is 0.00526 (inactive).
As for `c1ccc2c(c1)nc(-c1ccncc1)n1nnnc21`, the cell count in experiment [1] is 517. Moreover, the inhibition in experiment [1] was -8.5% (inactive); in experiment [3], -111% (inactive); in experiment [7], 7.9% (inactive); in experiment [8] it was 0.706% (inactive). For the same molecule, the inhibition of aggregation in experiment [2] was 8.6% (inactive). Besides, the figures for the nuclei count in experiment [2] and in experiment [3] were 104% and 179%, respectively. In experiment [4], the fluorescence slope was -0.359 (inactive). The NADPH fluorescence slope in experiment [5] was -1.7e-05 (inactive). The slope in experiment [6] was 0.00824 (inactive).
